Drawing on PubChem BioAssay, this text covers composite z-score and z-score for five compounds.

Assay [1] is described as follows: compounds binding Alexa647 anti-His antibody – biochemical, small-molecule microarray, 635 nm fluorescence, artefact control for SMM control protein annotation, primary screen (AID 1128).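 Further: score merges feature fluorescence with signal-to-noise for each printed compound spot.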 The conditions noted are these: higher = more signal.
In assay [2] the test system is Human papillomavirus type 1a E7 protein (residues 1-88). Kind of assay: HPV1a E7 small-molecule binders, primary screen, biochemical, small-molecule microarray, residues 1-88, 635 nm (AID 1129). The conditions noted are these: small-molecule microarray binding, fluorescence 635 nm; higher = more signal.
Assay [3] concerns the target Focal adhesion kinase 1 (Homo sapiens) (UniProt Q05397). Description: PTK2 protein binding on printed compound slides – biochemical, small-molecule microarray, 635/667 nm fluorescence, BSA, DTT, primary screen (AID 1130).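 Further: composite of spot emission at 667 nm and signal to noise over triplicate slides.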 The following applies: 635 nm fluorescence, higher = more signal.
The test system of assay [4] is Fibrinogen (Alexa647-labelled). Description: Alexa647-fibrinogen binding to printed small molecules – biochemical, small-molecule microarray, 635/667 nm fluorescence, artefact control for SMM control-protein annotation, profiling panel (AID 1131).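 Further: z-score merges 667 nm fluorescence with per-spot signal-to-noise over triplicate slides.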 The following applies: fibrinogen-A647 binding fluorescence, higher = more signal.
Assay [5] has as its target Follistatin (Homo sapiens) (UniProt P19883). Kind of assay: FST protein binding to printed compounds – biochemical, small-molecule microarray, 635/667 nm fluorescence, primary screen (AID 1132). The conditions noted are these: 635 nm fluorescence, higher = more signal.
The target of assay [6] is Fibroblast growth factor 2 (Homo sapiens) (UniProt P09038). Description: basic fibroblast growth factor binding to printed compounds – biochemical, small-molecule microarray, 635/667 nm fluorescence, primary screen (AID 1133). The conditions noted are these: FGF2, fluorescence 635/667, higher = more signal.
Chain of Fibroblast growth factor 2 (Homo sapiens) (P09038 whole entry, looked up): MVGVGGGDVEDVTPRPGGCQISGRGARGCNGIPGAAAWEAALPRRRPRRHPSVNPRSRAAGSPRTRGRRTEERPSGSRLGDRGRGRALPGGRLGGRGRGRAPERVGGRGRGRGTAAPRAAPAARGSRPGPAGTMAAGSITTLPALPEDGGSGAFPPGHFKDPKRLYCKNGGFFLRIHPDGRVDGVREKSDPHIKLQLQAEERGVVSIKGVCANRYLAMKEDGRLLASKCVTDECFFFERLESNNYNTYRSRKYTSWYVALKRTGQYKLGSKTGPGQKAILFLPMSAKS
The nature of assay [7]: JC-1 mitochondrial potential readout, lung cancer cells – cell-based, A549, JC-1 fluorescence, basal, 24 h, 100 nL, profiling panel (AID 1138).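 Further: A549 lung adenocarcinoma cells under basal conditions with no added stimulus; test concentration not given here.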 The following applies: higher = more signal.
In the next assay the test system is Lefty1. Kind of assay: Lefty1 protein binding to printed compounds – biochemical, small-molecule microarray, 635/667 nm fluorescence, primary screen (AID 1139). The conditions noted are these: fluorescence 635/667, higher = more signal.
For assay [8], the system named is wheat germ agglutinin (Triticum aestivum), Alexa647-labelled. Kind of assay: Alexa647-WGA lectin binding to printed small molecules – biochemical, small-molecule microarray, 635/667 nm fluorescence, artefact control for SMM control-protein annotation, profiling panel (AID 1140).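 Further: score merges 667 nm feature emission with signal to noise over triplicate slides.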 The following applies: WGA-A647 binding, 635 nm fluorescence, higher = more signal.
The target in assay [9] is Luciferin 4-monooxygenase (Photinus pyralis) (UniProt P08659). Kind of assay: inhibition of purified Photinus pyralis luciferase – biochemical, luminescence, purified enzyme, 2006 set, primary screen (AID 1141).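 Further: cell-free assay with purified firefly luciferase at 100 ng per well in PBS; test concentration not given here.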 The conditions noted are these: purified firefly luciferase, SteadyGlo luminescence, 30 min; higher = more signal, called active from +8 up or from −8 down.
Chain of Luciferin 4-monooxygenase (Photinus pyralis) (P08659 whole entry, looked up): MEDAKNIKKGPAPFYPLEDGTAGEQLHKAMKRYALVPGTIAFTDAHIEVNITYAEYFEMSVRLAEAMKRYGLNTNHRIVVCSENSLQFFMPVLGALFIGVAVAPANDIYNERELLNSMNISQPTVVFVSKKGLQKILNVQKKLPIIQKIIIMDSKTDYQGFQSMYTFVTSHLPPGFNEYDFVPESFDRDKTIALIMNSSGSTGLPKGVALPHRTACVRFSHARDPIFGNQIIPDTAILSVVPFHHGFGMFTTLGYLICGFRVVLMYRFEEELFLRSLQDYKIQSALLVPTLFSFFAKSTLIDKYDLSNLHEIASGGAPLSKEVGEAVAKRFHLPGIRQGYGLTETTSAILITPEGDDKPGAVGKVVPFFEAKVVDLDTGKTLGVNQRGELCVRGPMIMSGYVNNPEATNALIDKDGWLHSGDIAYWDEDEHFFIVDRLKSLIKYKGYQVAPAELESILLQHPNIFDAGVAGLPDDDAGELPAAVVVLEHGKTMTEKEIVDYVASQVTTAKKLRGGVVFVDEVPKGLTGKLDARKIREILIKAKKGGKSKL
Assay [10] concerns Wnt5a (protein binding on small-molecule microarray). Description: small molecules binding Wnt5a protein – biophysical, small-molecule microarray, 635/667 nm fluorescence, primary screen (AID 1142).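 Further: fluorescence read at 667 nm with signal to noise per printed feature.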 The following applies: 635 nm fluorescence, higher = more signal.
A short description of assay [11]: ATP-based viability of Huh7 replicon cells – cell-based, CellTiter-Glo luminescence, basal, 48 h, cytotoxicity control for HCV replication inhibitor project, primary screen (AID 1143).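 Further: Huh7 hepatoma cells carrying a hepatitis C replication reporter with no stimulus; test concentration not given here.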 The conditions noted are these: higher = more signal, called active from +8 up or from −8 down. A general note: A replicon is a self-replicating genome or part of one, used to study replication in cells.

A short description of assay [12]: Pseudomonas biofilm growth suppression – PAO1 strain, BacTiter-Glo luminescence, LB-PBS, primary screen (AID 1144). The conditions noted are these: P. aeruginosa PAO1 biofilm, 12 h, higher = more signal.
A short description of assay [13]: basal CRE-LacZ reporter activity in PC12 – cell-based, unstimulated, primary screen (AID 1145). The conditions noted are these: no forskolin, luminescence, 4.5 h, higher = more signal, called active from +8 up or from −8 down.
Assay [14] in a line: forskolin-driven CRE-LacZ activity in PC12 – cell-based, CRE-LacZ reporter, forskolin-stimulated, primary screen (AID 1146).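 Further: PC12 cells with 6xCRE LacZ reporter stimulated by forskolin 10 µM; beta-galactosidase reporter signal reflecting CREB driven transcription.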 The following applies: luminescence, 4.5 h, higher = more signal, called active from +8 up or from −8 down.
The target in assay [15] is Streptavidin (Streptomyces avidinii) (UniProt P22629). Kind of assay: compounds binding control protein streptavidin – biophysical, small-molecule microarray, 635/667 nm fluorescence, artefact control for SMM compound annotation, primary screen (AID 1147).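 Further: signal reflects streptavidin binding to arrayed compounds as a control protein.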 The conditions noted are these: higher = more signal.
Chain of Streptavidin (Streptomyces avidinii) (P22629 whole entry, looked up): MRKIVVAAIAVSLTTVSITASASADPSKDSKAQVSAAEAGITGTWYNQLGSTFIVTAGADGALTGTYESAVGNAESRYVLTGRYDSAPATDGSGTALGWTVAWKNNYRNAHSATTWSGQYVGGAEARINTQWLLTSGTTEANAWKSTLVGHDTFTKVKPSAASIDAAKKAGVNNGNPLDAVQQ
Assay [16] can be described thus: probe aInhba binding on compound microarray – biochemical, small-molecule microarray, 635/667 nm fluorescence, primary screen (AID 1148).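 Further: score merges 667nm spot fluorescence with signal-to-noise for antibody binding to printed compounds.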 The following applies: higher = more signal.
Assay [17] concerns the target Torsin-1A (Homo sapiens) (UniProt O14656). Description: TOR1A wild-type binding on microarray – cell lysate, small-molecule microarray, lysate, 635/667 nm, primary screen (AID 1149). The following applies: COS7 hTOR1A-WT lysate, 635 nm fluorescence, higher = more signal.
Assay [18] has the same target. Description: torsin A mutant lysate binding on microarrays – cell lysate, small-molecule microarray, COS7 lysate, 635/667 nm fluorescence, primary screen (AID 1150).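 Further: score pools 667 nm emission and signal to noise measuring lysate protein binding.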 The following applies: COS7 hTOR1A mutant lysate, 635 nm fluorescence, higher = more signal.
The test system of assay [19] is Sonic hedgehog protein (Shh). Kind of assay: Sonic hedgehog microarray binding compounds – biochemical, small-molecule microarray, 635/667 nm fluorescence, primary screen (AID 1151).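 Further: Shh protein binding to compounds spotted on small-molecule microarray slides; score combines spot fluorescence intensity with signal-to-noise across triplicate slides.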 The following applies: 635 nm fluorescence, higher = more signal.

The source made the active and inactive calls. Unless noted, how the calls were made is not given here.

Chain of Focal adhesion kinase 1 (Homo sapiens) (Q05397 whole entry, looked up): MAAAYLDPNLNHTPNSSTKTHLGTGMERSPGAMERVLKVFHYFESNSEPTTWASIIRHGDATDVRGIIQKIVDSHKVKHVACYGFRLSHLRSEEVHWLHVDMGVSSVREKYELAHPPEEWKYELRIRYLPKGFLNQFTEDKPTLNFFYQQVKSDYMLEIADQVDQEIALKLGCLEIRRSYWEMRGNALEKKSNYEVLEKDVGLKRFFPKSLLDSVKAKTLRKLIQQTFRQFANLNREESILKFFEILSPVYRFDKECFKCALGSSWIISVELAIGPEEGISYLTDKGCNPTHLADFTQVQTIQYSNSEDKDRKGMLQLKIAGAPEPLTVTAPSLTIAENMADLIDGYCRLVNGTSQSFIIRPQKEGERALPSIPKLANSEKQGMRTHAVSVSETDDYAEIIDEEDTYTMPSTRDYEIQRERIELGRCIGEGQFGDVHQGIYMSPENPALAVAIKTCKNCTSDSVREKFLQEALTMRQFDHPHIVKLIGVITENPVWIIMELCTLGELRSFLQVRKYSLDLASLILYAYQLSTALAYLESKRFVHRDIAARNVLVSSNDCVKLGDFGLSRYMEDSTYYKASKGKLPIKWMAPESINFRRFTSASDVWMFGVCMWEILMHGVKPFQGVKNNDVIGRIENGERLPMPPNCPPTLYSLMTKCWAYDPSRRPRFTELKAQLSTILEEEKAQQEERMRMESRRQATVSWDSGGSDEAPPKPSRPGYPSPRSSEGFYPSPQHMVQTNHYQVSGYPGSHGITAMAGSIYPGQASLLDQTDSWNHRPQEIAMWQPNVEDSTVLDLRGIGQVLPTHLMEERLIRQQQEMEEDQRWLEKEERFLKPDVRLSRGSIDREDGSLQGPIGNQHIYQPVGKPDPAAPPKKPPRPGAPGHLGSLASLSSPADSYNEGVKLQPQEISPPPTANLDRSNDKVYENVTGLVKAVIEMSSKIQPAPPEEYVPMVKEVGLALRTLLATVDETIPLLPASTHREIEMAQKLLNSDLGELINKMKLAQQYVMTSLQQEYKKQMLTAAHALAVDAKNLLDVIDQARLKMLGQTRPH
Chain of Torsin-1A (Homo sapiens) (O14656 whole entry, looked up): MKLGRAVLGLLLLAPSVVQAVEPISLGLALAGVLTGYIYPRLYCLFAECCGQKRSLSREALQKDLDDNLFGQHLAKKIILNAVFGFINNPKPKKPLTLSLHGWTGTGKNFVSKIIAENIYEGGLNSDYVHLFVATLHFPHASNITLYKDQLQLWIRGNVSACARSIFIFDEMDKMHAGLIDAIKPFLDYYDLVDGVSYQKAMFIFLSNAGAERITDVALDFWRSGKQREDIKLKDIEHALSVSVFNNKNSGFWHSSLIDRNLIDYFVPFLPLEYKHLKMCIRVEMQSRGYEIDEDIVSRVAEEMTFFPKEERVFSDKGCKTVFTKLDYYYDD
Chain of Follistatin (Homo sapiens) (P19883 whole entry, looked up): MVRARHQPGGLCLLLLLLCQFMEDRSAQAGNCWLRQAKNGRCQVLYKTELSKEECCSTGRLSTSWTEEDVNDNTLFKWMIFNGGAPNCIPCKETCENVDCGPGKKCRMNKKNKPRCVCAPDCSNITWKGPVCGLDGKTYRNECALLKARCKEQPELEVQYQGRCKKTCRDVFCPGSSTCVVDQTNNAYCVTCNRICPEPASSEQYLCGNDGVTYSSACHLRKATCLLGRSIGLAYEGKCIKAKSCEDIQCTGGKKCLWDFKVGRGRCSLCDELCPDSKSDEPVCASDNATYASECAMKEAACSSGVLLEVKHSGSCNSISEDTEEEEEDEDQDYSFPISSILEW

For `CN(C)CCCCNC(=O)[C@H]1C[C@H]2C(=O)N[C@@H](CCCC[N+](C)(C)C)C(=O)N2[C@H]1c1ccc(O)cc1`, the composite z-score in [1] was 1.12; in [2], -0.454; in assay [3] it was -0.294; in assay [4], -1.24; in [5], 0.525; in assay [6], 0.0954. Also, the composite z-score in the assay with Lefty1 is 0.306; in assay [8], 0.0976; in [10] it was 0.0044; in assay [15] it was -0.202; in assay [16], -0.179; with Torsin-1A (Homo sapiens) [17], 0.278. Further, the results for the composite z-score (with Torsin-1A (Homo sapiens) [18]; in assay [19]) were 0.97 and 0.719, respectively. The z-score in [7] is -0.247; in assay [9], 0.0252 (inactive); in [11] it was -0.482 (inactive); in assay [12] it was 1.04 (inactive); in [13], -1.2 (inactive); in assay [14] it was -1.14 (inactive).

Turning to `CN1C=C(C(=O)OCCS(C)(=O)=O)C(C(=O)OCCS(C)(=O)=O)=CC(c2ccc(CO)cc2)=CC1c1cccs1` (stereo not given), the composite z-score turned out to be 1.48 in assay [1]; 0.577 in assay [2]; 0.0037 in [3]; 0.983 in [4]; 0.793 in assay [5]; 0.509 in assay [6]. For the same compound, the composite z-score with Lefty1 worked out at 0.644; in assay [8] it was 0.21; in assay [10], 0.0466; in assay [15], 1.42; in assay [16], 0.0659; with Torsin-1A (Homo sapiens) [17] it was 0.579. For the same compound, the composite z-score in the assay with Torsin-1A (Homo sapiens) [18] was 0.713; in assay [19], 0.929. The z-score is 2.1 in assay [7]; -1.63 (inactive) in [9]; -1.3 (inactive) in assay [11]; 0.637 (inactive) in assay [12]; 2.34 (inactive) in assay [13]; -1.45 (inactive) in assay [14].

On to `CC(C)C[C@@H]1NC(=O)CNC(=O)[C@@]23C(=O)N[C@@H](Cc4ccccc4)C2[C@H](C)[C@@]2(C)O[C@H]2C3/C=C/C/C=C\CNC1=O` (stereo not given in full), for which the composite z-score in assay [1] was 0.678; in [2], 0.331; in [3] it was -0.183; in assay [4] it was 0.949; in [5], 1.08; in [6], 0.759. Moreover, the composite z-score in the assay on Lefty1 was 1.07; in [8], -0.0197; in assay [10] it was 0.184; in assay [15] it was -0.0691; in assay [16], -0.0494; with Torsin-1A (Homo sapiens) [17], 1.09. The composite z-score with Torsin-1A (Homo sapiens) [18] is -0.134; in assay [19] it was 1.5. The z-score was 0.036 in assay [7]; -0.14 (inactive) in assay [9]; 0.0431 (inactive) in assay [11]; -0.826 (inactive) in assay [12]; -0.417 (inactive) in assay [13]; 0.297 (inactive) in assay [14].

As for `CCCCC=C[C@@H](NC(=O)c1ccccc1)c1ccccc1`, the composite z-score is 0.249 in [1]; 1.18 in assay [2]; 1.43 in assay [3]; 0.987 in assay [4]; 0.527 in [5]; -0.79 in assay [6]. In addition, the composite z-score with Lefty1 is 0.4; in [8], 0.68; in assay [10], -0.275; in [15], 1.89; in assay [16] it was 0.162; in the assay with Torsin-1A (Homo sapiens) [17], 0.128. Besides, the figures for the composite z-score (in the assay with Torsin-1A (Homo sapiens) [18]; in assay [19]) were 0.0135 and -0.863, respectively. In addition, the z-score was -0.584 in assay [7]; 0.965 (inactive) in [9]; -0.598 (inactive) in assay [11]; -0.287 (inactive) in assay [12]; 0.969 (inactive) in [13]; 1.39 (inactive) in [14].

For the compound `CCOC(=O)C[C@H]1[C@H](OC(=O)c2ccc(-c3ccccc3)cc2)[C@@H](NC(=O)Cc2ccc(OC)cc2)c2cc(OCCCO)ccc2N1C(=O)Cc1ccc(OC)cc1`, the composite z-score in assay [1] was -0.871; in assay [2], -0.0151; in assay [3], 0.0348; in assay [4], 0.15; in assay [5], 0.0322; in assay [6], -0.0269. The composite z-score in the assay with Lefty1 was -0.289; in [8], 0.175; in assay [10], -0.0129; in assay [15], -0.0417; in assay [16] it was -0.128; in the assay with Torsin-1A (Homo sapiens) [17] it was -0.305. Further, the composite z-score with Torsin-1A (Homo sapiens) [18] was 0.0922; in assay [19], -0.259. Also, the z-score is 1.94 in assay [7]; -0.754 (inactive) in [9]; 0.247 (inactive) in assay [11]; 0.00724 (inactive) in assay [12]; 0.773 (inactive) in assay [13]; -0.834 (inactive) in assay [14].
